Where “and” joins values, the source holds several entries; their conditions need not be identical. Equal values may be shown once. This is part of a sample that, as a whole, favours compounds with a hit. Of some 79,000 tested, about 15% had one in any assay. Calls of active or inactive are those of the source. No stated cut-off is given here; in the data, active means growth inhibition above about 70%; inactive means the rest.
How the values were obtained:
[1] = NCI Yeast Anticancer Drug Screen. Data for the rad50 strain (AID 155);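 further: 0% = growth of vehicle-only cultures of the same strain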; conditions: S. cerevisiae rad50 strain growth inhibition, stronger effect = higher value
How it was run: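 Relative growth inhibition (compound vs vehicle) was measured in yeast with a defined repair-gene alteration.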

[2] = NCI Yeast Anticancer Drug Screen. Data for the mec2-1 strain (AID 157); conditions: S. cerevisiae mec2-1 strain, stronger effect = higher value
How it was run: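 Cells of the genetically defined mec2-1 yeast strain are incubated with test compound. Inhibition of growth is calculated against vehicle-treated controls.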

[3] = NCI Yeast Anticancer Drug Screen. Data for the sgs1 mgt1 strain (AID 161);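 further: 0% = growth of cultures given vehicle only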; conditions: S. cerevisiae sgs1 mgt1 strain, stronger effect = higher value
How it was run: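 Inhibition of yeast growth, normalised to vehicle-treated controls, is reported for a strain bearing genetic alterations in DNA damage repair.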

[4] = NCI Yeast Anticancer Drug Screen. Data for the cln2 rad14 strain (AID 165);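 further: 0% = growth equal to vehicle treated cultures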; conditions: S. cerevisiae cln2 rad14 strain, stronger effect = higher value
How it was run: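 The screen exposed genetically defined yeast (cln2 rad14) to test compounds and scored growth inhibition relative to vehicle-treated controls.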

[5] = NCI Yeast Anticancer Drug Screen. Data for the bub3 strain (AID 167); conditions: S. cerevisiae bub3 mutant strain, stronger effect = higher value
How it was run: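 Screening used yeast with an engineered genetic alteration affecting cell cycle control. Compound-exposed cultures were compared with vehicle cultures, and reduced growth was taken as inhibition.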

[6] = NCI Yeast Anticancer Drug Screen. Data for the mlh1 rad18 strain (AID 175); conditions: S. cerevisiae mlh1 rad18 strain growth inhibition, stronger effect = higher value
How it was run: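 Compound-treated yeast growth, normalised to vehicle controls. Strain bears defined DNA repair mutations.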

[7] = at 5.0 µM (retest, dose inferred, filed as 0.5)
[8] = at 50.0 µM (retest, dose inferred, filed as 5.0)

Measured: growth inhibition

CC(C)C1(NC(=O)C2C=C3c4cccc5[nH]cc(c45)CC3N(C)C2)OC2(O)C3CCCN3C(=O)C(Cc3ccccc3)N2C1=O (centres undefined) (tested in a mixture with another compound)
inactive: [1]; [7] 22% | [2]; [7] 4% | [3]; [7] 4% | [4]; [7] 6% | [5]; [7] 7% | [6]; [7] 6%
active: [1]; [8] 97% | [1]; at 50.0 µM 98.2% | [2]; [8] 99% | [2]; at 50.0 µM 98.6% | [3]; [8] 96% | [3]; at 50.0 µM 98.7% | [4]; [8] 98% | [4]; at 50.0 µM 96.8% | [5]; [8] 98% | [5]; at 50.0 µM 97.5% | [6]; [8] 98% | [6]; at 50.0 µM 96.8%

CCC[CH2][Sn]1([CH2]CCC)[O]C(c2ccccn2)S(=O)(=O)[O]1 (centres undefined)
inactive: [1]; [7] 19% | [1]; [8] 19% | [2]; [7] 12% | [2]; [8] 12% | [3]; [7] 18% | [3]; [8] 18% | [4]; [7] 5% | [4]; [8] 5% | [5]; [7] 1% | [5]; [8] 1% | [6]; [7] 10% | [6]; [8] 10%
active: [1]; at 50.0 µM 90.2% | [2]; at 50.0 µM 91.2% | [3]; at 50.0 µM 90.1% | [4]; at 50.0 µM 90.5% | [5]; at 50.0 µM 91.3% | [6]; at 50.0 µM 88.3%

CC[C@@]1(O)CC(OC2CC(N3CCOCC3)C(O)C(C)O2)c2c(O)c3c(c(O)c2[C@H]1O)C(=O)c1cccc(O)c1C3=O (some centres undefined)
inactive: [1]; at 50.0 µM 59.3% | [2]; [7] 36% | [2]; at 50.0 µM 51.2% | [3]; [7] 63% | [3]; at 50.0 µM 49.4% | [4]; [7] 31% | [5]; [7] 24% | [6]; [7] 52% | [6]; at 50.0 µM 51.1%
active: [1]; [7] 96% | [1]; [8] 98% | [2]; [8] 99% | [3]; [8] 99% | [4]; [8] 99% | [4]; at 50.0 µM 97.3% | [5]; [8] 99% | [5]; at 50.0 µM 99% | [6]; [8] 98%

CC(=O)O[C@H]1CC[C@H]2[C@@H]3CC[C@H]4CC(=O)CC[C@@H]4[C@H]3CC[C@]12C
active: [3]; at 50.0 µM 88.6%
inactive: [1]; [7] -2% | [1]; [8] -19% | [1]; at 50.0 µM 11% | [2]; [7] -2% | [2]; [8] -9% | [2]; at 50.0 µM 10.8% | [3]; [7] -2% | [3]; [8] -10% | [4]; [7] -14% | [4]; [8] -6% | [4]; at 50.0 µM 1.15% | [5]; [7] 4% | [5]; [8] 7% | [5]; at 50.0 µM 61.5% | [6]; [7] -1% | [6]; [8] -7% | [6]; at 50.0 µM -1.35%

[Cl][Pt+2][Cl].[NH-]C(c1ccccc1)C([NH-])c1ccccc1 (centres undefined)
inactive: [1]; [7] -11% | [1]; [8] 10% | [1]; at 50.0 µM -22.9% and 11% | [2]; [7] 2% | [2]; [8] -8% | [2]; at 50.0 µM -21.4% and 0.25% | [3]; [7] -10% | [3]; [8] 9% | [3]; at 50.0 µM 19% and 2.15% | [4]; [7] -23% | [4]; [8] -10% | [4]; at 50.0 µM 18.6% and 21.9% | [5]; [7] -9% | [5]; [8] 4% | [5]; at 50.0 µM -2.7% and -2.2% | [6]; [7] -6% | [6]; [8] 2% | [6]; at 50.0 µM -17.6% and 29.3%

CCC[CH2][Sn][Cl]
active: [1]; [7] 99% | [1]; [8] 98% | [1]; at 50.0 µM 98.2% | [2]; [7] 100% | [2]; [8] 98% | [2]; at 50.0 µM 98.7% | [3]; [7] 99% | [3]; [8] 99% | [3]; at 50.0 µM 98.8% | [4]; [7] 99% | [4]; [8] 98% | [4]; at 50.0 µM 97.7% | [5]; [7] 99% | [5]; [8] 97% | [5]; at 50.0 µM 98.1% | [6]; [7] 99% | [6]; [8] 98% | [6]; at 50.0 µM 97.4%

CC(O)([CH2][Hg][Cl])C(O)[CH2][Hg][Cl] (centres undefined)
active: [1]; [7] 98% | [1]; [8] 99% | [1]; at 50.0 µM 99.2% | [2]; [7] 99% | [2]; [8] 100% | [2]; at 50.0 µM 99.5% | [3]; [7] 98% | [3]; [8] 99% | [3]; at 50.0 µM 99.3% | [4]; [7] 98% | [4]; [8] 99% | [4]; at 50.0 µM 97.7% | [5]; [7] 99% | [5]; [8] 99% | [5]; at 50.0 µM 99.4% | [6]; [7] 99% | [6]; [8] 99% | [6]; at 50.0 µM 97.5%

N#Cc1ccccc1C(Cl)(Cl)Cl
inactive: [1]; [7] 3% | [1]; [8] -6% | [1]; at 50.0 µM -5.55% | [2]; [7] 6% | [2]; [8] 12% | [2]; at 50.0 µM -21.9% | [3]; [7] -8% | [3]; [8] 3% | [3]; at 50.0 µM -7.1% | [4]; [7] 38% | [4]; [8] 18% | [4]; at 50.0 µM 27.1% | [5]; [7] 26% | [5]; [8] 13% | [5]; at 50.0 µM 16.4% | [6]; [7] 9% | [6]; [8] 28% | [6]; at 50.0 µM -0.3%

Reference: PubChem BioAssay (NCI)
